Laboratory results taken from ChEMBL document CHEMBL3988442, “University of Dundee, Small-Polar-MMV Screening Library” (2021).
Among all 69,000 compounds or so, about 950 (1.4%) showed an effect of 50% or more. The sample as a whole holds a higher share of strong results than the screen did.

Test system: Mycobacterium tuberculosis
Test: Cornell M. t heat shock assay; note: in the data most compounds retested in dose-response had high values
Format: functional, organism-based
Parameters: dose or concentration left out as unconfirmed

Row | Structure (SMILES) | Percent Effect [%]
1 | CCc1cn[nH]c1C1CCN(c2cc(C)c3cccc(OC)c3n2)CC1 | 85.21
2 | CCN(Cc1ccc(C(C)=O)cc1)CC1CCOCC1 | 5.377
3 | Cc1noc(C)c1CN1CCC2(CC1)C(c1cnn(C)c1)CC(=O)N2C.O=C(O)C(F)(F)F (configuration not stated) | 38.42
4 | Cl.Cn1cc(C(=O)NCc2cncc3c2CCN(S(C)(=O)=O)C3)cn1 | 36.5
5 | CCc1nnc2n1CCN(Cc1csc(-c3cnn(C)c3)n1)C2 | 103.2
6 | Cc1cc(NCCNc2cccnc2)nc(N)n1 | -13.91
7 | c1ccc(CCN2CCCC2c2ccnc(Nc3cnccn3)n2)cc1 (configuration not stated) | 57.03
8 | Cc1cc(C)cc(N2CCN(C(=O)CCN3C[C@@H]4CC[C@H]3C4)CC2=O)c1 | -4.633
9 | CCN1C[C@H]2[C@@H](C1)N(C(=O)Cc1ccsc1)CC[C@H]2OC.O=C(O)C(F)(F)F | -3.863
10 | Cc1noc(C)c1CN1CCO[C@H]2CN(Cc3nccn3C)C[C@H]21.O=C(O)C(F)(F)F.O=C(O)C(F)(F)F | -6.105
11 | O=C(Nc1cccnc1-n1cc(Cl)cn1)C1CCCC1 | 16.14
12 | Cc1cccc(CN2CC[C@@H]3[C@@H]2CCN3Cc2cccs2)n1.O=C(O)C(F)(F)F.O=C(O)C(F)(F)F | -14.73
13 | Cl.Cl.O=C([C@@H]1CSCN1)N1CC2(CCNCC2)c2cc(Cl)ccc21 | 3.414
14 | Cn1ncc2c1CN(Cc1ccc(F)cc1)CC2COCC1CC1.O=C(O)C(F)(F)F.O=C(O)C(F)(F)F (configuration not stated) | -18.92
15 | CCC(=O)N1CCC2(CC1)C(=O)N(Cc1cccnc1)CCN2C.O=C(O)C(F)(F)F.O=C(O)C(F)(F)F | -1.837
16 | COCCN(C)c1ccc(NCc2ccsc2)nc1 | 90.49
17 | CCOCC(=O)Nc1ccc(-n2ccc(C(N)=O)n2)cc1 | 15.42
18 | O=C(O)C(F)(F)F.O=C(O)C(F)(F)F.O=C(c1cccnc1)N1CCC2(CC1)COC(COc1ccccn1)C2 (configuration not stated) | -16.52
19 | O=C(Cc1cnccn1)N1C[C@H]2CC[C@@H]1CN(Cc1cscn1)C2 | -4.902
20 | Cc1nn(C)c(C)c1S(=O)(=O)NCCn1ccc(-c2cccs2)n1 | -25.61
21 | CCOC1COC2(CCN(Cc3cccc(F)c3)CC2)C1.O=C(O)C(F)(F)F (configuration not stated) | -9.066
22 | Cc1cccc(CN2C[C@@H]3COC[C@]3(CNC(=O)C3CC3)C2)c1.O=C(O)C(F)(F)F | 2.9
23 | CNc1cc(CCNC(=O)C2CCCC2)nc(-c2ccccn2)n1 | 89.44

Row | Structure (SMILES) | Percent Effect [%]
24 | CC(=O)N(C)[C@H]1CC[C@]2(CC1)CNC(=O)c1cc(C)ccc1O2 | 5.316
25 | COC(C)(C)Cn1ccnc1-c1cccc(C(C)N(C)C)c1 (configuration not stated) | -20.81
26 | COCC1CN(S(=O)(=O)N(C)C)Cc2ncn(CC3CC3)c21.O=C(O)C(F)(F)F (configuration not stated) | -32.61
27 | O=C(NCc1ccccn1)[C@@]12CCO[C@@H]1CCN(Cc1ccccn1)C2.O=C(O)C(F)(F)F.O=C(O)C(F)(F)F.O=C(O)C(F)(F)F | 19.83
28 | CCc1cc(NCCc2cccnc2)n2nc(C)c(C)c2n1 | 66.22
29 | O=C(NCc1ccccn1)c1cnc(C2CCCN2)cn1 (configuration not stated) | 52.39
30 | CS(=O)(=O)N[C@H]1CCO[C@]2(CCN(C(=O)c3ccccn3)C2)C1.O=C(O)C(F)(F)F | 72.36
31 | O=C(O)C(F)(F)F.O=C1CCC2(CCN(Cc3ccc(F)cc3)CC2)N1Cc1ccccc1 | 1.967
32 | CCc1cc(NCCCNS(C)(=O)=O)nc(-c2ccncc2)n1 | -1.348
33 | O=C(O)C(F)(F)F.O=C1C[C@H]2[C@@H](CCN2C(=O)c2ccc[nH]2)N1CCN1CCCC1 | -37.83
34 | CCCc1cc(=O)[nH]c(-c2cccc(CN3CCCCCC3)c2)n1 | -11.64
35 | Cc1nn(C)cc1CN1CCCC1c1cccc(Nc2nccs2)n1 (configuration not stated) | 99.7
36 | Cc1nc(CN2C(=O)C[C@H]3[C@H]2CCN3C2CCOC2)cs1.O=C(O)C(F)(F)F (some centres not stated) | -20.37
37 | O=C(Nc1ccc(Cl)cn1)c1nn(C2CCS(=O)(=O)C2)c2c1CCCC2 (configuration not stated) | 11.75
38 | CSc1ccc(CN2C[C@@H]3CC[C@@](O)(c4ccc(C)cn4)[C@@H]3C2)cc1 | 28.36
39 | O=C1OC2(CCN(C(=O)C3NCCc4[nH]cnc43)CC2)c2ccccc21 (configuration not stated) | 26.76
40 | CO[C@H]1C[C@@H]2CN(C(=O)c3cc4cccc(F)c4[nH]3)C[C@@H]2C1 | 17.75
41 | CC(=O)N1N=C(c2ccccc2)OC1C(=O)NCCc1cccc(F)c1 (configuration not stated) | 26
42 | CCc1cnc(N)nc1NCc1ccc(OC)c(OC)c1 | 5.948
43 | COc1cc(C(=O)Nc2nc(C)no2)ccc1OC(F)F | 79.09
44 | CN(C)CCOCC1CN(Cc2cccc(F)c2)Cc2nccn2C1.O=C(O)C(F)(F)F.O=C(O)C(F)(F)F (configuration not stated) | -23.51
45 | COc1ccc(OCCN2CCC(N3CCNC3=O)CC2)cc1 | 47.29
46 | CC(C)c1nn(C)c(N(C)C)c1CNC1CCOc2c(F)cccc21.Cl (configuration not stated) | 0.8128

Row | Structure (SMILES) | Percent Effect [%]
47 | Cc1ccc(N2CCC3(CC2)CNC(=O)CO3)nn1.O=C(O)C(F)(F)F | -15.23
48 | Cc1cc(NCCCNc2cccnc2)n2nc(C)c(C)c2n1 | 90.05
49 | COc1ccc(-c2nnc(SC(C)C(=O)NCC(C)C)[nH]2)c(OC)c1 (configuration not stated) | 21.58
50 | CC1CCN(c2cncc(CCC3CCCN3)n2)CC1.Cl (configuration not stated) | -9.936
51 | CCc1cnc(N)nc1NCc1ccc(OC)cc1OC | -28.22
52 | Cc1ccsc1CN1CCn2c(COc3cccnc3)cnc2C1C.O=C(O)C(F)(F)F.O=C(O)C(F)(F)F (configuration not stated) | 9.479
53 | Cc1nc(CN2CCCCC2Cn2cncn2)nc2ccccc12 (configuration not stated) | -16.52
54 | Cc1cnc(NC(=O)c2csc(NCC(C)C)n2)s1 | 103.8
55 | Cc1ccc(N2CCN(c3ccccc3C)CC2C)nn1 (configuration not stated) | 2.644
56 | Cc1cnn(CCNCc2csc(COc3ccccc3)n2)c1 | 103.7
57 | O=C(O)C(F)(F)F.O=C(O)C(F)(F)F.O=C(O)c1c(-c2cccnc2)ncc2c1CCN(Cc1cccnc1)C2 | -14.58
58 | Cc1cc(C)n(CCCn2cncc2-c2ccc3c(c2)CC(C)N3C)n1.Cl (configuration not stated) | 79.43
59 | COc1ccc(CNC(C)c2cccc(Br)c2)c(OC)c1OC.Cl (configuration not stated) | -10.84
60 | CS(=O)(=O)NCc1cnc2n1CCN(Cc1ccccn1)CC2.O=C(O)C(F)(F)F | -38.1
61 | CC(=O)NCC(=O)N1Cc2nccn2CC(COc2cccnc2)C1.O=C(O)C(F)(F)F (configuration not stated) | -35.06
62 | Cn1ccc(C(=O)N2CCC[C@]3(C[C@@H](OCc4ccccn4)CO3)C2)n1.O=C(O)C(F)(F)F | -3.608
63 | CN1CCCC2(CCN(Cc3cncn3C3CCCCC3)C2)C1=O (configuration not stated) | 13.88
64 | O=C(NCC1CC1)[C@H]1C[C@@H]2CCN(Cc3ccc4c(c3)OCO4)C[C@@H]2O1.O=C(O)C(F)(F)F | -28.42
65 | O=C(CC1CCCC1)N1C[C@H](Oc2cccnc2)[C@H]2OCCC[C@H]21.O=C(O)C(F)(F)F | 0.71
66 | c1ccc(CN2CCN(c3ccc4nncn4n3)CC2)nc1 | 6.511
67 | COCCN1C[C@H]2CC[C@@H]1CN(Cc1ccc3ccccc3n1)C2 | 46.17
68 | Cc1nc(C2(O)CCCNCC2)sc1CCOc1ccccc1F.Cl (configuration not stated) | -4.166
69 | COc1ccc(CN2C[C@@H]3CC[C@H](C2)N(S(=O)(=O)C2CC2)C3)cc1 | -4.175

Row | Structure (SMILES) | Percent Effect [%]
70 | O=C(CN1CC(c2nc(C3CC3)no2)C1)NCc1ccc(F)cc1.O=C(O)C(=O)O | -19.44
71 | Cc1ccoc1C(=O)N1CC[C@@H]2CN(C3CCOCC3)CCO[C@@H]2C1.O=C(O)C(F)(F)F | 6.269
72 | CCN(CC)Cc1ccc(C(=O)N2CCN(CC(C)O)CC2)o1 (configuration not stated) | 61.39
73 | CCOC(=O)N1CCC2(CC1)N=C(CCC(C)C)NC2=O | 12.74
74 | COCCN1CCOCC12CCN(C(=O)c1cccnc1)CC2.O=C(O)C(F)(F)F | -43.19
75 | COCCNC(=O)[C@@]12CCO[C@@H]1CCN(Cc1cc(C)on1)C2.O=C(O)C(F)(F)F | -5.953
76 | CCn1ncc2c1CCCC2NCc1ccc(C)s1 (configuration not stated) | 16.54
77 | COc1cc(C(=O)NCc2ccc3c(c2)CCCN3C)cc(OC)c1Br | -0.1722
78 | CC(C)C[C@H](N)c1nnc(SCC(=O)Nc2ccc(Br)cc2)o1.Cl | 9.958
79 | CN(C)c1nccc(N2CCO[C@H]3CN(Cc4nccn4C)C[C@H]32)n1.O=C(O)C(F)(F)F | -13.16
80 | CC/N=c1\nc(NCC)nc2n1C(O)(Nc1cccc(Cl)c1Cl)CS2 (configuration not stated) | 0.756
81 | CO[C@@H]1CCN(Cc2cccs2)[C@@H]2CN(Cc3ccncc3)C[C@@H]21.O=C(O)C(F)(F)F.O=C(O)C(F)(F)F.O=C(O)C(F)(F)F | 42.16
82 | Cc1ccc(C(CCNCCCN(C)C)C2CCOC(C)(C)C2)cc1.O=C(O)C(=O)O (configuration not stated) | -7.6
83 | Cc1cnn(CC(C)NCc2csc(-c3ccco3)n2)c1 (configuration not stated) | 29.87
84 | Cc1cc2n(n1)CC(CNC1CCN(Cc3ccccc3C)CC1)CN2 (configuration not stated) | 13.82
85 | c1ccc(O[C@H]2COCCN(Cc3cccc4c3OCO4)C2)cc1 | -21.01
86 | Fc1cc(F)cc(CN2CCC(c3cc4ncccc4cn3)CC2)c1 | 17.06
87 | CC(C)N1Cc2c(C(=O)N3CCOCC3)nn(C)c2C1.O=C(O)C(F)(F)F.O=C(O)C(F)(F)F | -12.04
88 | O=C(O)C(F)(F)F.c1coc(CN2CCCn3c(nnc3Cn3cccn3)C2)c1 | -27.42
89 | CCCc1cc(=O)[nH]c(-n2nc(-c3cccs3)cc2N)n1 | 106.1
90 | Cc1cc(NC(=O)NCCc2ccccc2)n(C)n1 | -19.68
91 | Cc1ccc(C(=O)Nc2cn[nH]c2)cc1F | -0.1311
92 | Cc1noc(NCc2cc(F)ccc2F)n1 | -3.185
